Our source for the Potency and outcome values is PubChem BioAssay (Tox21).

Assay [1] can be described thus: qHTS assay to identify small molecule that activate the aryl hydrocarbon receptor (AhR) signaling pathway - cell viability counter screen (AID 743086). Also: nearly all actives have a fitted effect of over 45% in size. Also: potency is read from the fitted curve at half-maximal effect. In short, it runs like this:
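HepG2-AhR-luc (HG2L7.5c1) cells, 4000/well, treated 24 h at 37 C with compound; viability measured as CellTiter-Fluor fluorescence after 30 min in the same wells as the luciferase read.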

Assay [2] is described as follows: qHTS assay to identify small molecule antagonists of the peroxisome proliferator-activated receptor gamma (PPARg) signaling pathway - cell viability counter screen (AID 743194). Also: nearly all actives have a fitted effect of over 55% in size. Also: potency is read from the fitted curve at half-maximal effect. The method, boiled down: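 Cytotoxicity counter screen in PPARg-bla HEK293H cells, same wells as reporter assay. Compounds plus 50 nM rosiglitazone (final) for 17 h at 37 C, then viability read by CellTiter-Glo luminescence.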
A general note: Quantitative high-throughput screening tests each substance at several concentrations.

Assay [3] can be described thus: qHTS assay for small molecule agonists of the antioxidant response element (ARE) signaling pathway - cell viability counter screen (AID 743203; calls by dose curve; also: nearly all actives have a fitted effect of over 55% in size; also: potency is read from the fitted curve at half-maximal effect). In short, it runs like this:
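Parallel cytotoxicity read-out for the ARE-bla screen: HepG2 reporter cells, 16 hrs with compounds, then CellTiter-Glo luminescence.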

A short description of assay [4]: qHTS assay for small molecule activators of the heat shock response signaling pathway - cell viability counter screen (AID 743209). Also: nearly all actives have a fitted effect of over 50% in size. The method, boiled down:
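To flag cytotoxic compounds, HSE-bla HeLa cells plated at 1500 cells/well were dosed for 5 h at 37 C, followed by the reporter FRET read and then CellTiter-Glo, with luminescence recorded 30 min after reagent addition.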

Assay [5] is described as follows: qHTS assay for small molecule activators of the heat shock response signaling pathway (AID 743210; active = well fitted activation curve with a large enough effect in the signal ratio in the repeat runs, with a control signal flat, not every such curve was filed as active; the % refers to the signal ratio; also: series mostly up to about 63 µM). In short, it runs like this: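 Beta-lactamase reporter read-out: FRET substrate fluorescence after 2.5 h at RT, following 5 h compound treatment at 37 C of HeLa cells carrying HSE-driven bla reporter; quantitative HTS format.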
A short description of assay [6]: qHTS assay to identify small molecule antagonists of the peroxisome proliferator-activated receptor delta (PPARd) signaling pathway - cell viability counter screen (AID 743213). Also: nearly all actives have a fitted effect of over 50% in size. Also: potency is read from the fitted curve at half-maximal effect. In short, it runs like this:
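In this counter screen, HEK293H cells carrying a UAS-beta-lactamase reporter are co-treated with test compounds and 300 nM L165041 (final) for 17 h at 37 C; cell viability is quantified by CellTiter-Glo luminescence.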

Assay [7] concerns the target Bile acid receptor (Homo sapiens) (UniProt Q96RI1). Kind of assay: qHTS assay to identify small molecule agonists of the farnesoid-X-receptor (FXR) signaling pathway (AID 743220; active = well fitted activation curve with a large enough effect in the signal ratio in the repeat runs, not every such curve was filed as active; the % refers to the signal ratio). In short, it runs like this: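 FXR-UAS-bla HEK 293T cells carrying a UAS-driven beta-lactamase reporter were plated for 5 h at 37C/5% CO2, then exposed to DMSO-dissolved Tox21 10K compounds for 16 h at 37C. A LiveBLAzer B/G FRET substrate was loaded for 2 h at room temperature before fluorescence reading.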

A short description of assay [8]: qHTS assay to identify small molecule agonists of the peroxisome proliferator-activated receptor delta (PPARd) signaling pathway - cell viability counter screen (AID 743211). Also: nearly all actives have a fitted effect of over 55% in size. Also: potency is read from the fitted curve at half-maximal effect. In short, it runs like this:
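Viability was measured as CellTiter-Glo luminescence (30 min, room temperature) in the same wells as the beta-lactamase readout. GeneBLAzer PPARd UAS-bla HEK293H cells received compound after 5 h plating and were incubated 17 h at 37 C.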

A short description of assay [9]: qHTS assay to identify small molecule antagonists of the farnesoid-X-receptor (FXR) signaling pathway - cell viability counter screen (AID 743221; active = well fitted cell-killing curve with a large enough effect in the repeat runs, not every such curve was filed as active; also: nearly all actives have a fitted effect of over 50% in size; also: potency is read from the fitted curve at half-maximal effect). The method, boiled down:
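Cytotoxicity counter screen run in the FXR-bla reporter wells: HEK 293T cells exposed to compound with 50 uM (final) chenodeoxycholic acid for 16 h, 37 C, then viability measured by CellTiter-Glo luminescence after 30 min, room temperature.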

For assay [10], the target named is Vitamin D3 receptor (Homo sapiens) (UniProt P11473). Nature of the assay: qHTS assay to identify small molecule agonists of the vitamin D receptor (VDR) signaling pathway (AID 743222; calls by dose curve). In short, it runs like this: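 Using LiveBLAzer B/G FRET detection, agonism was scored in VDR-bla cells exposed overnight (16 h, 37C) to DMSO-dissolved compounds; substrate incubation was 2 h at room temperature.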

The target is the same in assay [11]. Kind of assay: qHTS assay to identify small molecule antagonists of the vitamin D receptor (VDR) signaling pathway (AID 743223; active = well fitted inhibition curve with a large enough effect in the signal ratio in the repeat runs, not every such curve was filed as active; the % refers to the signal ratio). In short, it runs like this: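 Antagonist mode: compound added to VDR-bla cells alongside agonist 1alpha,25-dihydroxyvitamin D3 (3 nM final), incubation 16 h at 37C. Read-out is LiveBLAzer FRET fluorescence, 2 h at room temperature.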

The target of assay [12] is Peroxisome proliferator-activated receptor delta (Homo sapiens) (UniProt Q03181). Nature of the assay: qHTS assay to identify small molecule agonists of the peroxisome proliferator-activated receptor delta (PPARd) signaling pathway (AID 743212; calls by dose curve). The method, boiled down: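 Read-out: beta-lactamase FRET fluorescence after 2 h room-temperature incubation with LiveBLAzer B/G substrate. Cells were HEK293H carrying a UAS-bla reporter for PPARd, treated at 37 C with DMSO-dissolved compounds.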

For assay [13] the target is unchanged. Nature of the assay: qHTS assay to identify small molecule antagonists of the peroxisome proliferator-activated receptor delta (PPARd) signaling pathway (AID 743215; active = well fitted inhibition curve with a large enough effect in the signal ratio in the repeat runs, not every such curve was filed as active; the % refers to the signal ratio;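 also: cells stimulated with agonist L165041 at 300 nM final during compound exposure; series mostly up to about 62 µM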). The method, boiled down: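 Screen format: qHTS, antagonist mode. HEK293H PPARd-bla cells received compound and 300 nM L165041 (final), 17 h, 37 C. Beta-lactamase detected via FRET substrate fluorescence, 2 h, room temperature.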

The nature of assay [14]: qHTS assay to identify small molecule agonists of the farnesoid-X-receptor (FXR) signaling pathway - cell viability counter screen (AID 743218). Also: nearly all actives have a fitted effect of over 45% in size. Also: potency is read from the fitted curve at half-maximal effect. The method, boiled down: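 Same-well cytotoxicity check on FXR-UAS-bla HEK 293T cells: 5 h attachment, 16 h compound at 37 C, CellTiter-Glo luminescence read at room temperature after 30 min.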
Assay [15] is described as follows: qHTS assay for small molecule agonists of the antioxidant response element (ARE) signaling pathway (AID 743202; active = well fitted activation curve with a large enough effect in the signal ratio in the repeat runs, not every such curve was filed as active; the % refers to the signal ratio; also: potency is read from the fitted curve at half-maximal effect). The method, boiled down:
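HepG2 ARE-bla reporter line, 2,000 cells/well; 5 h preincubation 37 C/5% CO2; compound (DMSO) 16 h 37 C; B/G FRET substrate 2 h RT; fluorescence intensity.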

Assay [16] addresses Bile acid receptor (Homo sapiens) (UniProt Q96RI1). Nature of the assay: qHTS assay to identify small molecule antagonists of the farnesoid-X-receptor (FXR) signaling pathway (AID 743217; active = well fitted inhibition curve with a large enough effect in the signal ratio in the repeat runs, not every such curve was filed as active; the % refers to the signal ratio). In short, it runs like this: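 Quantitative HTS, beta-lactamase reporter format: FXR-UAS-bla HEK 293T cells co-treated 16 h at 37 °C with compounds and 50 uM final chenodeoxycholic acid, then read by B/G FRET fluorescence.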

Inconclusive results are not listed. Values without a mark were called inactive. The source made the active and inactive calls. Unless noted, calls follow the shape of the dose curve; as a rule, active = well fitted curve in the direction sought with a large enough effect in the repeat runs; inconclusive = weak or mixed curves; inactive = no such curve, though single readings can be large; an effect the other way counts as inactive or inconclusive.

Sequence of Vitamin D3 receptor (Homo sapiens) (P11473 whole entry, looked up): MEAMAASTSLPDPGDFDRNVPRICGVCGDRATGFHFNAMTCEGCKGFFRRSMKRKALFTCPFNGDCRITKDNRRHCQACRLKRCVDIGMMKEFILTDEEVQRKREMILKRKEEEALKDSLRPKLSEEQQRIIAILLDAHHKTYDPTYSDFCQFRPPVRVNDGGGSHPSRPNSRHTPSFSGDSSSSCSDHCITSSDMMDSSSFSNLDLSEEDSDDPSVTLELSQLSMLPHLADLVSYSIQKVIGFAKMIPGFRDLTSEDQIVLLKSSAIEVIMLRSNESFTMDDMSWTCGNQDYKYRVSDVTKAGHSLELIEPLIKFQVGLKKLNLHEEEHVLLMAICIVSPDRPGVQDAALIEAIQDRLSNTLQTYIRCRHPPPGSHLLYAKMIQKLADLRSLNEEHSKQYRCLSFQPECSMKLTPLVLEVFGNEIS
Sequence of Bile acid receptor (Homo sapiens) (Q96RI1 whole entry, looked up): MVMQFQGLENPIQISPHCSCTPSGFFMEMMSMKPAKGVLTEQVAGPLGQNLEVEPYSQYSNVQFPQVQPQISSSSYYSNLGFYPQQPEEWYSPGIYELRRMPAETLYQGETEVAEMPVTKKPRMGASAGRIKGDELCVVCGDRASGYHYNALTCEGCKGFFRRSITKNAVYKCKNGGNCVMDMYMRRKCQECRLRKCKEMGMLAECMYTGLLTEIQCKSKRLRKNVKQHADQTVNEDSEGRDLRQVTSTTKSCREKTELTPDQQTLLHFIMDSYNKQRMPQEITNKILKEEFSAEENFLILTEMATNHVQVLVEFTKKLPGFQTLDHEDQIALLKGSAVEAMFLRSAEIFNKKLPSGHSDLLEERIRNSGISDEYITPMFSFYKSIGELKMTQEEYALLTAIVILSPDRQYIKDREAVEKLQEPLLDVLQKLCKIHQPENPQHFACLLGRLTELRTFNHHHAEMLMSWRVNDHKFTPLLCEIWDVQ
Sequence of Peroxisome proliferator-activated receptor delta (Homo sapiens) (Q03181 whole entry, looked up): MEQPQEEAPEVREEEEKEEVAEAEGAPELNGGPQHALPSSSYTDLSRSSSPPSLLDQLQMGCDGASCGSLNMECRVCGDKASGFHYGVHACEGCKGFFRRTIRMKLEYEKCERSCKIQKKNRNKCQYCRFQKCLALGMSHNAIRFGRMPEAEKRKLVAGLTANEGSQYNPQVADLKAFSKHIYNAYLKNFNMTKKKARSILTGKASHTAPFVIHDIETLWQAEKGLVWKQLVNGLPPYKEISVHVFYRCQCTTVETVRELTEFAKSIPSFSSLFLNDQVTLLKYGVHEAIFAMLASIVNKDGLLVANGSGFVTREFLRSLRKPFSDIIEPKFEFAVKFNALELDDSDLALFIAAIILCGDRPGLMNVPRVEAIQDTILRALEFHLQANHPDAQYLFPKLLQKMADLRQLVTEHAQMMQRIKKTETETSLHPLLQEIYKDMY

In the case of `CC1=CCCC(C)(C)C12CCC(C)O2` (stereo unspecified), the Potency result in assay [1], in [2], in assay [3], in assay [4], in assay [5] and in [6] was “inactive” in each case. Also, the Potency result in assay [7] is “inactive”.
For the compound `COc1cc2nc(Cl)nc(N)c2cc1OC`, the Potency entry in assay [2], in assay [3], in assay [4], in assay [5], in assay [8] and in [6] was “inactive” throughout. Further, the Potency entry in [9] and in assay [10] was “inactive” each time. In addition, in assay [11], the call was inactive.
For the compound `CC(C)(O)c1ccc(CNC(=O)c2cccnc2Oc2ccc(F)cc2)cc1`, the Potency entry in [1], in assay [2], in assay [3], in assay [4], in assay [5] and in [8] was “inactive” throughout. Further, the Potency entry in [12], in assay [6], in assay [13], in assay [14] and in assay [9] was “inactive” throughout.
As to `CCCCCCc1ccc(-c2ccc(C#N)cc2)cc1`, the Potency result in assay [1], in assay [2], in assay [15], in assay [3], in assay [4] and in [5] was “inactive” throughout. Further, the Potency entry in assay [8], in [6], in [13], in assay [16], in [7] and in assay [9] was “inactive” throughout.
Consider `C/C=C(/C(=C/C)c1ccc(OC(C)=O)cc1)c1ccc(OC(C)=O)cc1`, for which the Potency in [15] was 13.3 µM (active). The Potency entry in [3], in assay [4], in [13], in [14], in assay [9] and in assay [10] was “inactive” in each case.
In the case of `CN(C)CCOC(c1ccccc1)c1ccc(Br)cc1` (stereo unspecified), the Potency result in [3], in [4], in assay [5], in assay [12], in [16] and in assay [7] was “inactive” each time. Moreover, the Potency entry in [10] is “inactive”. For the same compound, the outcome in [11] was inactive.
With `O[C@@H](COc1cccc2ncccc12)CN1CCN(C2c3ccccc3[C@@H]3[C@H](c4ccccc42)C3(F)F)CC1` (stereo partly specified), the Potency in assay [2] is 13.3 µM (active); in [3], 15 µM (active); in [8], 9.44 µM (active); in assay [6] it was 23.7 µM (active); in assay [14], 15 µM (active); in assay [9] it was 21.1 µM (active). The Potency entry in assay [4] and in assay [12] was “inactive” throughout.
For the compound `CCCC(=O)Nc1ccc(O)c(C(C)=O)c1`, the Potency entry in assay [2], in [15], in assay [3], in assay [4], in assay [5] and in [8] was “inactive” throughout. In addition, the Potency entry in [13], in assay [14] and in assay [9] was “inactive” each time.
As for `Cc1ccccc1S(=O)(=O)O`, the Potency result in [1], in [2], in assay [15], in [3], in [4] and in assay [5] was “inactive” each time. Also, the Potency entry in assay [8], in [6], in assay [14] and in assay [9] was “inactive” in each case.
As for `CCCCC`, the Potency entry in assay [1], in assay [15], in assay [3], in assay [4], in assay [8] and in assay [6] was “inactive” each time. The Potency entry in [13], in assay [16], in assay [14], in [7], in assay [9] and in [10] was “inactive” each time. Also, in [11], the result was inactive.
As to `CCc1cc(C2=C(C(=O)O)N(c3ccccc3C(F)(F)F)S(=O)(=O)c3ccccc32)cc2c1OCO2`, the Potency is 21.4 µM (active) in assay [1] and 6.04 µM (active) in [3]. The Potency result in [4], in [5], in [8], in [13] and in assay [9] was “inactive” in each case.
